These results are taken from PubChem BioAssay.

Values joined by “and” are separate entries in the source; they are usually repeats but may differ in a detail not shown here. Identical values can stand only once. Records with an inconclusive call do not appear. Some structures have more than one record in an assay (separate samples or runs), and their calls can disagree. Active and inactive are the calls of the source.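 The calls were made as follows, unless noted: active = compounds whose cell count with miR-34 switched on is under 0.7 times the count with it off; inactive = the rest.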

A short description of assay [1]: SU-DIPG-XXV glioma cell viability, MIPE5.0 library, qHTS (AID 1347068; cut-off not given, nearly all actives have IC50 up to about 30 µM).
A short description of assay [2]: inhibitors of Cryptococcus chitosan production, flow cytometry, Cibacron Brilliant Red staining (AID 1347148; call rule not given here;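 also: compound exposure lasted three days at 37 degrees C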). To be noted: Cryptococcus neoformans chitosan, stronger effect = lower value; at 10 µM unless noted.
Assay [3] can be described thus: phospholipid biosynthesis inhibitors in animal cells, primary screen, cell-based, LOPAC library, screen 4 (AID 1347384; call rule not given here). To be noted: phospholipid biosynthesis inhibition screen, at 10 µM.
Assay [4] is described as follows: survival rescue of mitochondrial mutant cells in low glucose, primary screen, MELAS cybrids, Rieske KO mouse fibroblasts, CellTiter-Glo (AID 1508586;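 active = mean z-score across replicates of 1.96 or higher in either the MELAS or the Rieske mutant cell line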;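 also: z relative to plate mean and SD of compound and empty wells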).
In assay [5] the target is NAD(+) hydrolase SARM1 (Homo sapiens) (UniProt Q6SZW1). Put plainly: SARM1 TIR NADase inhibitors, cell lysate, NAD-Glo luminescence (AID 1508614;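 active = compound whose remaining NAD level is above about 45 nM, limit read from the data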;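 also: higher remaining NAD means stronger inhibition of SARM1 NADase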). To be noted: SAM-TIR HEK293T lysate NADase, at 1 µM, stronger effect = higher value.
Chain of NAD(+) hydrolase SARM1 (Homo sapiens) (Q6SZW1 whole entry, looked up, the tested form may be a part): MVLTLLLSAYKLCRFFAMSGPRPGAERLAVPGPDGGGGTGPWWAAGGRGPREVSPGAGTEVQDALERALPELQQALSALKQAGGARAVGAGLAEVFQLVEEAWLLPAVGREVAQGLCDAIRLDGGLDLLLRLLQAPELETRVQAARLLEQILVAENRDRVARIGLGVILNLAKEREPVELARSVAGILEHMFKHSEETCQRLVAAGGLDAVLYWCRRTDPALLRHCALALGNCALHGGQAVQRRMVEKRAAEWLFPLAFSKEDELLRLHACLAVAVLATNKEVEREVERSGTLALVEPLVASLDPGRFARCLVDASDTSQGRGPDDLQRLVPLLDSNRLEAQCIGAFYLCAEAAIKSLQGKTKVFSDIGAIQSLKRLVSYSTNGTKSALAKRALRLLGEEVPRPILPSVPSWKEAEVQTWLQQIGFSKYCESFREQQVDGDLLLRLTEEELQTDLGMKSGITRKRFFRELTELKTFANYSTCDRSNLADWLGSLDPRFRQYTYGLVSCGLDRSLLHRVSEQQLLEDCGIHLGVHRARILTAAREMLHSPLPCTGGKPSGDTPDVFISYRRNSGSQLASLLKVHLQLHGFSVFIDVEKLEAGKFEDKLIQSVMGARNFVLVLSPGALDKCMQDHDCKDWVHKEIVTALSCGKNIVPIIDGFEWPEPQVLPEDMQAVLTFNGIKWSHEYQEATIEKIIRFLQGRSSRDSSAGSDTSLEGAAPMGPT
Assay [6] deals with Mitogen-activated protein kinase 7 (Homo sapiens) (UniProt Q13164). Briefly: ERK5 transactivation activators in reporter cells, primary screen, cell-based, HTS (AID 1508626;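 active = luciferase signal above three times the same-plate solvent-only control wells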;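 also: luciferase driven by Gal4-ERK5 fusion binding five Gal4 sites before minimal TATA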). As to conditions: HeLa Gal4-ERK5 transactivation, 18 h, at 5 µM, stronger effect = higher value.
Chain of Mitogen-activated protein kinase 7 (Homo sapiens) (Q13164 whole entry, looked up, the tested form may be a part): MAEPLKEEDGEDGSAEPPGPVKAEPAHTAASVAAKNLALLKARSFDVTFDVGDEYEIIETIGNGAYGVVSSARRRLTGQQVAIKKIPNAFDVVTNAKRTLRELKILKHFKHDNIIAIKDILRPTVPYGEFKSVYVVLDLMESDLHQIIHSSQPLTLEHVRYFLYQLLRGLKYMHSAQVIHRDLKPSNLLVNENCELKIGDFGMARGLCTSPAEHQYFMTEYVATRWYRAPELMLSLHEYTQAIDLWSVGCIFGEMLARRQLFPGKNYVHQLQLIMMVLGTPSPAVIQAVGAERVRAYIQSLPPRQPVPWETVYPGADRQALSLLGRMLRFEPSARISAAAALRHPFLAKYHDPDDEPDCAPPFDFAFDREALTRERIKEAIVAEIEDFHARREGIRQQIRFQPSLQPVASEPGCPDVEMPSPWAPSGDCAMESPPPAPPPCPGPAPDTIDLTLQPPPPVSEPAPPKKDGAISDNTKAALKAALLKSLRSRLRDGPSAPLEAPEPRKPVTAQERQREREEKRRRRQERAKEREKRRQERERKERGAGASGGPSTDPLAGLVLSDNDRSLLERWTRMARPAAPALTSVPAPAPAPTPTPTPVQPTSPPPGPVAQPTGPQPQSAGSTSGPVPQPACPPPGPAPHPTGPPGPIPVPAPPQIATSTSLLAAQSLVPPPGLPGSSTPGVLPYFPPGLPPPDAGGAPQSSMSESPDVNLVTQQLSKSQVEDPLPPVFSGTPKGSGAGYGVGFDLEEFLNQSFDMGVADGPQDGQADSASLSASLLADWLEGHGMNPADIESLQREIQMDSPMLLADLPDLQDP
Assay [7] can be described thus: viability rescue of complex I mutant cybrids, primary screen, cell-based, galactose medium, ATP luminescence (AID 1645843;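 active = z-score of at least 1.8 in each of two replicates, scored against plate mean and spread of sample wells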;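 also: positive z means more ATP and so rescue of galactose-driven cybrid death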). To be noted: complex I mutant cybrid cells, 72 h, stronger effect = higher value.
The nature of assay [8]: SU-DIPG-VI glioma cell viability, MIPE4.0 library, CellTiter-Glo luminescence, qHTS (AID 1347066; cut-off not given, nearly all actives have AC50 up to about 30 µM;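 also: cells exposed to compound for 48 hours before readout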). As to conditions: CellTiter-Glo ATP luminescence.
Assay [9] can be described thus: sensitizers of A549 cells to miR-34 induction, primary screen, imaging, A549 dox-inducible miR-34, nuclei and caspase counts (AID 1347080). To be noted: A549 miR-34 inducible, Hoechst nuclei count, 48 h.
Assay [10] can be described thus: JHH-DIPG-1 glioma cell viability, MIPE5.0 library, CellTiter-Glo luminescence, qHTS (AID 1347067; cut-off not given, nearly all actives have AC50 up to about 26 µM;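 also: cells exposed to compound for 48 hours before readout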). As to conditions: JHH-DIPG-1 glioma viability, CellTiter-Glo ATP luminescence.
[11] abbreviates: MELAS cybrid survival, CellTiter-Glo 48 h, stronger effect = higher value.
The mark [12] stands for this setting: Rieske KO mouse fibroblast survival, CellTiter-Glo 72 h.
The mark [13] stands for this setting: stronger effect = lower value, cell number ratio, induced over uninduced.
[14] abbreviates: measured here: relative caspase fold change +Dox/-Dox.
Where [15] appears, read: measured here: total cells with miR-34 induction, stronger effect = lower value.
The mark [16] stands for this setting: measured here: total cells without miR-34 induction.

For `CS(=O)(=O)Nc1ccc([N+](=O)[O-])cc1Oc1ccccc1`, the compound was classed as inactive in assay [1] and in assay [3]. In addition, the fold fluorescence in [2] was 4.45 [at 162.2 µM] (inactive). Also, the z-score was -0.305 (inactive) and 0.634 (inactive) and -0.303 (inactive) in assay [4] (setting [11]); 1.18 and 0.441 and -0.993 in assay [4] (setting [12]); 1.54 (inactive) and 2.81 (active) and 0.735 (inactive) in assay [7]. Also, the remaining NAD in [5] was 10 nM (inactive). Also, in assay [6], the luciferase signal was 60 AU (inactive).

As to `Cc1nccn1CC1CCc2c(c3ccccc3n2C)C1=O` (configuration not stated), in [8], the compound was classed as inactive. Also, the z-score in assay [4] (setting [11]) is -0.478 (inactive) and 0.555 (inactive) and 0.267 (inactive); in [4] (setting [12]), 0.23 and 0.514 and 0.91; in [7], 0.415 (inactive) and 0.495 (inactive) and 0.69 (inactive). Besides, the remaining NAD in assay [5] was 10 nM (inactive).

For `CCCc1c(OCCCCc2nn[nH]n2)ccc(C(C)=O)c1O`, the fold change was 0.952 (inactive) and 0.923 (inactive) and 1.01 (inactive) in assay [9] (setting [13]); 1 and 1.28 and 1.02 in assay [9] (setting [14]). For the same compound, the cell count in assay [9] (setting [15]) was 9490 and 5900 and 5660; in assay [9] (setting [16]), 9970 and 6400 and 5590. Besides, the fold fluorescence in [2] is 4.57 (inactive). Moreover, in [7], the z-score was 2.16 (active).

Turning to `CCCCC(=O)O[C@]1(C(=O)CO)[C@@H](C)C[C@H]2[C@@H]3CCC4=CC(=O)C=C[C@]4(C)[C@@]3(F)[C@@H](O)C[C@@]21C`, the compound was called inactive in assay [10] and in assay [1]. The remaining NAD in assay [5] was 10 nM (inactive). Besides, the luciferase signal in assay [6] was 80 AU (inactive).

Regarding `CN(C)CCCN1c2ccccc2Sc2ccc(C(F)(F)F)cc21`, the fold change was 1.11 (inactive) and 0.899 (inactive) and 0.891 (inactive) in assay [9] (setting [13]); 0.594 and 1.31 and 3.14 in assay [9] (setting [14]). Moreover, the cell count in assay [9] (setting [15]) was 1420 and 7820 and 9630; in assay [9] (setting [16]) it was 1280 and 8700 and 10800. Moreover, the compound was called inactive in assay [3]. The z-score in [4] (setting [11]) was -0.173 (inactive); in assay [4] (setting [12]), 0.266; in assay [7], -1.38 (inactive). Also, the remaining NAD in [5] is 10 nM (inactive). For the same compound, in assay [6], the luciferase signal was 64 AU (inactive).

As to `C=CCc1ccccc1OCC(O)CNC(C)C` (configuration not stated), the fold change is 0.963 (inactive) and 0.998 (inactive) and 0.909 (inactive) in [9] (setting [13]); 1.1 and 1.18 and 0.556 in [9] (setting [14]). Moreover, the cell count in assay [9] (setting [15]) is 10100 and 7510 and 7890; in assay [9] (setting [16]) it was 10500 and 7520 and 8680. Further, the compound was called inactive in assay [3]. Moreover, the z-score was -0.407 (inactive) and -0.689 (inactive) in [4] (setting [11]); -0.409 and 0.651 in [4] (setting [12]); -0.345 (inactive) and 0.39 (inactive) in assay [7]. The remaining NAD in assay [5] was 10 nM (inactive). Further, the luciferase signal in assay [6] was 60 AU (inactive).

Consider `NS(=O)(=O)c1cc(C(=O)O)c(NCc2ccco2)cc1Cl`, for which the outcome in [8] was inactive. In addition, the z-score in [4] (setting [11]) is -0.297 (inactive) and -0.16 (inactive) and 0.0353 (inactive); in [4] (setting [12]), 0.703 and -0.228 and 0.451; in assay [7] it was 0.405 (inactive) and 0.415 (inactive). For the same compound, the remaining NAD in [5] was 10 nM (inactive). In addition, in [6], the luciferase signal is 72 AU (inactive).

Consider `CC1=C(C(=O)O)N2C(=O)[C@@H](NC(=O)[C@H](N)C3=CCC=CC3)[C@H]2SC1`, for which the outcome in [8] was inactive. Moreover, the remaining NAD in [5] was 10 nM (inactive). Also, in assay [6], the luciferase signal was 48 AU (inactive).

Take `CNS(=O)(=O)Cc1ccc2[nH]cc(CCN(C)C)c2c1`: in assay [8], the result was inactive. Further, the z-score is -0.261 (inactive) and 0.654 (inactive) and -0.798 (inactive) in [4] (setting [11]); -0.042 and 0.351 and -0.245 in assay [4] (setting [12]); 0.385 (inactive) and 0.365 (inactive) and 0.755 (inactive) in assay [7]. Besides, the remaining NAD in [5] was 10 nM (inactive).

For the compound `CN(C)[C@@H]1C(=O)C(C(N)=O)=C(O)[C@@]2(O)C(=O)C3=C(O)c4c(O)ccc(Cl)c4[C@@H](O)[C@H]3C[C@@H]12`, the fold change in assay [9] (setting [13]) is 1 (inactive) and 0.852 (inactive) and 0.887 (inactive); in assay [9] (setting [14]) it was 0.853 and 1.42 and 3.05. The cell count was 2520 and 7990 and 10000 in [9] (setting [15]); 2520 and 9380 and 11300 in [9] (setting [16]). Moreover, the result in [3] was inactive. Further, the z-score is 0.25 (inactive) in assay [4] (setting [11]), -1.49 in assay [4] (setting [12]) and 2.89 (active) in assay [7]. For the same compound, the remaining NAD in assay [5] was 10 nM (inactive). Also, the luciferase signal in [6] is 36 AU (inactive).

Consider `CCN(CC)CCNC(=O)c1cc(S(C)(=O)=O)ccc1OC`, for which the fold change in assay [9] (setting [13]) was 0.998 (inactive) and 0.882 (inactive) and 0.896 (inactive); in assay [9] (setting [14]), 1.76 and 0.709 and 3.36. The cell count in [9] (setting [15]) was 9610 and 9280 and 12200; in [9] (setting [16]), 9630 and 10500 and 13600. Moreover, the compound was called inactive in assay [3]. Further, the results for the z-score in assay [4] (setting [11]), in assay [4] (setting [12]) and in assay [7] were 0.496 (inactive), -0.0746 and 0.285 (inactive), respectively. Also, the remaining NAD in [5] was 10 nM (inactive). Besides, the luciferase signal in [6] is 80 AU (inactive).

`CN(C)CCCN1c2ccccc2Sc2ccccc21`: the fold change in assay [9] (setting [13]) was 0.997 (inactive) and 0.896 (inactive) and 0.916 (inactive); in [9] (setting [14]) it was 1.96 and 1.17 and 2.21. The cell count is 7860 and 8360 and 9720 in assay [9] (setting [15]); 7880 and 9340 and 10600 in assay [9] (setting [16]). Besides, the result in [3] was inactive. For the same compound, the z-score is -0.514 (inactive) in assay [4] (setting [11]), -0.0726 in assay [4] (setting [12]) and -0.99 (inactive) in assay [7]. Moreover, in assay [5], the remaining NAD was 10 nM (inactive). Also, in [6], the luciferase signal was 44 AU (inactive).

As for `CC(C)NNC(=O)c1ccncc1`, the fold change in assay [9] (setting [13]) was 1.01 (inactive) and 0.987 (inactive) and 0.902 (inactive); in [9] (setting [14]) it was 0.707 and 0.895 and 1.13. Further, the cell count in [9] (setting [15]) was 10400 and 9260 and 10200; in assay [9] (setting [16]), 10300 and 9380 and 11300. Further, the compound was classed as inactive in assay [3]. Besides, the z-score in assay [4] (setting [11]) was -0.146 (inactive) and 0.243 (inactive); in assay [4] (setting [12]), -0.0689 and -0.0455; in assay [7], 0.54 (inactive) and 0.67 (inactive). In addition, the remaining NAD in assay [5] is 10 nM (inactive). The luciferase signal in assay [6] is 60 AU (inactive).

Take `C=CC(N)CCC(=O)O` (configuration not stated): the fold change is 0.942 (inactive) and 0.866 (inactive) and 0.941 (inactive) in [9] (setting [13]); 1.9 and 1.11 and 2.08 in assay [9] (setting [14]). In addition, the cell count in [9] (setting [15]) is 9530 and 8830 and 11000; in assay [9] (setting [16]) it was 10100 and 10200 and 11700. In [3], the compound was classed as inactive. The z-score is -0.0921 (inactive) in [4] (setting [11]), 0.0881 in assay [4] (setting [12]) and 0.155 (inactive) in assay [7]. Besides, in [5], the remaining NAD was 10 nM (inactive). The luciferase signal in assay [6] is 92 AU (inactive).

In the case of `CC(CN(C)C)CN1c2ccccc2CCc2ccccc21` (configuration not stated), the fold change is 1.11 (inactive) and 0.82 (inactive) and 0.914 (inactive) in assay [9] (setting [13]); 1.28 and 1.05 and 3.48 in assay [9] (setting [14]). Besides, the cell count in [9] (setting [15]) is 8450 and 7420 and 11100; in assay [9] (setting [16]), 7640 and 9050 and 12100. Also, the compound was classed as inactive in assay [3]. The z-score is -0.24 (inactive) in assay [4] (setting [11]), -0.99 in assay [4] (setting [12]) and -1.16 (inactive) in [7]. The remaining NAD in assay [5] is 10 nM (inactive). Moreover, in [6], the luciferase signal is 64 AU (inactive).
